# Source: PubChem BioAssay AID1117300 (National Center for Advancing Translational Sciences (NCATS), 2015)
# Activity calls are given as the source filed them. Calls come from the whole dose curve.
# Conditions: Ebola virus entry assay, ratio channel readout
Compound,outcome,AC50
CC[C@H]1OC(=O)[C@H](C)[C@@H](O[C@H]2C[C@@](C)(OC)[C@@H](O)[C@H](C)O2)C(C)[C@@H](O[C@@H]2O[C@H](C)C[C@H](N(C)C)[C@@H]2O)[C@](C)(OC)C[C@@H](C)C(=O)[C@H](C)[C@@H](O)[C@]1(C)O (stereo not given in full),inactive,–
COc1cccc2c1C(=O)c1c(O)c3c(c(O)c1C2=O)C[C@@](O)(C(C)=O)C[C@H]3O[C@H]1C[C@H](N)[C@H](O)[C@H](C)O1,–,2730 nM (active)
CCCNCC(O)COc1ccccc1C(=O)CCc1ccccc1 (stereo not given),inactive,–
C[C@@H]1O[C@@H](O[C@H]2CC[C@@]3(C)[C@H](CC[C@@H]4[C@H]3C[C@@H](O)[C@]3(C)[C@@H](C5=CC(=O)OC5)CC[C@]43O)C2)C[C@H](O)[C@@H]1O[C@H]1C[C@H](O)[C@H](O[C@H]2C[C@H](O)[C@@H](O)[C@@H](C)O2)[C@H](C)O1 (stereo in doubt),inactive,–
CC[C@]1(O)C[C@H]2CN(CCc3c([nH]c4ccccc34)[C@@](C(=O)OC)(c3cc4c(cc3OC)N(C=O)[C@H]3[C@@](O)(C(=O)OC)[C@H](OC(C)=O)[C@]5(CC)C=CCN6CC[C@]43[C@@H]65)C2)C1,–,153 nM (active)
CC[C@]1(O)C[C@@H]2CN(CCc3c([nH]c4ccccc34)[C@@](C(=O)OC)(c3cc4c(cc3OC)N(C)[C@H]3[C@@](O)(C(=O)OC)[C@H](OC(C)=O)[C@]5(CC)C=CCN6CC[C@]43[C@@H]65)C2)C1,–,122 nM (active)
CCC1=C[C@@H]2CN(C1)Cc1c([nH]c3ccccc13)[C@@](C(=O)OC)(c1cc3c(cc1OC)N(C)[C@H]1[C@@](O)(C(=O)OC)[C@H](OC(C)=O)[C@]4(CC)C=CCN5CC[C@]31[C@@H]54)C2,–,86.3 nM (active)
CCN(CC)CCNC(=O)c1c(C)[nH]c(/C=C2\C(=O)Nc3ccc(F)cc32)c1C,–,2170 nM (active)
CN(C)CCOc1ccc(/C(=C(/CCCl)c2ccccc2)c2ccccc2)cc1,–,1090 nM (active)
CO[C@H]1C[C@@H]2CC[C@@H](C)[C@@](O)(O2)C(=O)C(=O)N2CCCC[C@@H]2C(=O)O[C@H]([C@@H](C)C[C@@H]2CC[C@H](O)[C@H](OC)C2)CC(=O)[C@H](C)C=C(C)[C@@H](O)[C@@H](OC)C(=O)[C@H](C)C[C@H](C)C=CC=CC=C1C,inactive,–
COC1=CC(=O)C[C@@H](C)[C@]12Oc1c(Cl)c(OC)cc(OC)c1C2=O,inactive,–
CC[C@H]1OC(=O)[C@H](C)[C@@H](O[C@H]2C[C@@](C)(OC)[C@@H](O)[C@H](C)O2)[C@H](C)[C@@H](O[C@@H]2O[C@H](C)C[C@H](N(C)C)[C@@H]2O)[C@](C)(O)C[C@@H](C)CN(C)[C@H](C)[C@@H](O)[C@]1(C)O,–,6110 nM (active)
C[C@]12CC[C@@H]3c4ccc(O)cc4C[C@@H](CCCCCCCCCS(=O)CCCC(F)(F)C(F)(F)F)[C@H]3[C@@H]1CC[C@@H]2O (stereo not given in full),inactive,–
COC(=O)Nc1nc2ccc(C(=O)c3ccccc3)cc2[nH]1,inactive,–
CN1CCN(CCCN2c3ccccc3Sc3ccc(C(F)(F)F)cc32)CC1,–,7690 nM (active)
CCCSc1ccc2nc(NC(=O)OC)[nH]c2c1,inactive,–
CCCCc1oc2ccc(NS(C)(=O)=O)cc2c1C(=O)c1ccc(OCCCN(CCCC)CCCC)cc1,–,3850 nM (active)
CO[C@H]1C[C@@H]2CC[C@@H](C)[C@@](O)(O2)C(=O)C(=O)N2CCCC[C@@H]2C(=O)O[C@H]([C@H](C)C[C@@H]2CC[C@H](OCCO)[C@H](OC)C2)CC(=O)[C@H](C)C=C(C)[C@@H](O)[C@@H](OC)C(=O)[C@H](C)C[C@H](C)C=CC=CC=C1C,inactive,–
COC(=O)Nc1nc2ccc(C(=O)c3cccs3)cc2[nH]1,–,544 nM (active)
Cc1nnc(C(C)C)n1C1C[C@H]2CC[C@@H](C1)N2CC[C@H](NC(=O)C1CCC(F)(F)CC1)c1ccccc1 (stereo not given in full),inactive,–
